# Screening results as filed in PubChem BioAssay.
# An excerpt weighted towards active compounds, which were near 4.7% of everything screened.
# GDH-TPI counter: GDH-TPI coupled enzyme inhibition counter-screen. GDH-TPI coupled enzyme counterscreen, NADH absorbance. inhibition, % at 4.8 µM. 360,000 compounds, 1.2% hits;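 note: 0% = DMSO wells and 100% = wells lacking the enzyme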
# CCHF vOTU inh: blocks the CCHF virus ovarian tumor domain protease; inhibition, % at 11.5 µM; CCHFV vOTU protease, Pep-AMC fluorescence; 370,000 compounds, 0.55% hits; AID 651958; note: 0% = vehicle wells with enzyme and 100% = no enzyme wells
# 3CLpro inhibitor: SARS-CoV 3CLpro protease inhibition; P0C6X7; recombinant SARS-CoV 3CLpro, quenched FRET peptide cleavage; inhibition, % at 6 µM; 290,000 compounds, 0.14% hits; AID 1706; in the data active = inhibition above about 12%
# FBA Mtb inh: inhibitors of M. tuberculosis fructose-bisphosphate aldolase. P9WQA3. purified M. tuberculosis FBA, fluorescence read-out. inhibition, % at 1 µM. 360,000 compounds, 2.3% hits. AID 588726; in the data active = inhibition above about 27%;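 note: 0% = vehicle and 100% = reference inhibitor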
# RecA splice inh: inhibitors of M. tuberculosis RecA intein splicing. AID 2221. 290,000 compounds, 0.75% hits. inhibition, % (concentration not given with the values). cell-free RecA intein splicing, fluorescence. P9WHJ3; in the data active = inhibition above about 30%;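 note: 0% = vehicle wells and 100% = reference inhibitor control wells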
# DUSP3 inh: inhibitors of human VHR1 phosphatase (DUSP3). recombinant VHR phosphatase, pNPP absorbance. inhibition, % at 13.3 µM. 290,000 compounds, 0.52% hits; in the data active = inhibition above about 50%
# The depositor's hits bear a star; / = not tested or not shown; + = active, no number. Cut-off read from the data, not from the text of the source, unless noted: active = inhibition above about 30%; inactive = the rest.
SMILES,GDH-TPI counter,CCHF vOTU inh,3CLpro inhibitor,FBA Mtb inh,RecA splice inh,DUSP3 inh
CCOC(=O)c1nc(Nc2ccc(C(=O)O)cc2)c2ccccc2n1,31.3*,16.1,-3.3,-3.7,3.0,1.1
CC(=O)OC1=C(O)C(=O)c2ccccc2C1=O,/,/,/,/,28.6,/
O=C(c1cccnc1)c1cc2ccccc2[nH]1,34.6*,4.0,-0.3,0.2,-2.0,1.0
CCOCc1cc(CN2CCCC(CNC(=O)c3ccco3)C2)ccc1OC (stereo unspecified),7.0,-4.6,2.6,-1.9,1.4,-5.0
Cc1occc1C(=O)N1CCCC(CO)(Cc2ccc(F)cc2F)C1 (stereo unspecified),4.2,7.7,0.1,-1.0,2.0,6.5
COc1ccccc1N1CCN(S(=O)(=O)CCNC(=O)CC2CCCCC2)CC1,10.2,0.1,/,-1.8,2.1,/
Cc1cc2c(cc1C)-n1nnnc1C(N(Cc1ccccc1)Cc1ccccc1)C(=O)N2 (stereo unspecified),/,0.7,/,/,/,/
CC(C)Oc1cccc(C(=O)NC(=S)Nc2ccc(N3CCN(C)CC3)cc2)c1,4.8,5.6,6.3,84.6*,-0.7,1.7
O=C(Nc1ccc2nc(-c3ccco3)c(-c3ccco3)nc2c1)N1CCN(c2ccccn2)CC1,15.9,30.0*,-2.2,2.2,-61.3,-0.5
CCC(CC)C(=O)N1N=C(c2ccc(NS(C)(=O)=O)cc2)CC1c1ccc(C)cc1 (stereo unspecified),29.1,-87.9,4.7,+,-0.4,10.0
CC(C)n1c(NCc2cc(Cl)ccc2O)nc2ccccc21,6.0,10.4,-3.7,-0.8,5.4,54.5*
CCc1cc(=O)oc2c3c(cc(OCC(=O)NCc4ccncc4)c12)OC(C)(C)CC3,15.7,-178.8,-0.4,+,/,49.1
CC(=O)c1cccc(OCc2cc(C(=O)N(C)Cc3cnccn3)no2)c1,5.0,3.2,-3.8,1.7,-0.8,50.2*
Cc1ccccc1C(=O)/C(C#N)=N/Nc1c(C)n(C)n(-c2ccccc2)c1=O,20.2,3.5,3.9,-5.3,0.3,51.3*
Cc1ccc(N2C(=O)c3ccccc3NC2c2ccccc2O)cc1 (stereo unspecified),14.0,-22.6,4.6,16.6,-1.2,1.9
Cc1ccc(OC2CCN(C(=O)[C@@H](Cc3ccccc3)NC(=O)[C@H]3O[C@@H](n4ccc(=O)[nH]c4=O)[C@H](O)[C@@H]3O)CC2)cc1,/,-1.5,/,/,/,/
COC1(OC)N=C(N)C2(C#N)C(c3cccc(Oc4ccccc4)c3)C12C#N (stereo unspecified),0.6,-13.8,-1.8,-4.0,4.5,-4.3
CC(=O)Nc1ccc(S(=O)(=O)N2CCc3cc4c(cc3C2)OCCCO4)cc1,1.7,12.2,3.5,0.3,-4.7,5.3
O=C1NC(=O)C2(Br)Nc3ccc(Br)cc3C(=O)C2N1 (stereo unspecified),19.4,-14.7,/,2.4,/,/
Cc1nc2nc(SCC(=O)NCc3ccco3)nn2c(C)c1Cc1c(F)cccc1Cl,-8.6,2.8,-4.3,4.0,2.3,51.0*
Nc1c(Cl)ncnc1N/N=C/c1ccncc1,48.0*,3.3,0.8,-3.8,-4.0,20.1
CCCCn1c(/N=C/c2ccccc2NS(=O)(=O)c2ccc(C)cc2)nc2ccccc21,10.2,-4.8,-0.9,0.3,/,-2.5
COCc1[nH]nc2c1C(c1ccccc1OC)C(C#N)=C(N)O2 (stereo unspecified),-2.0,-2.2,/,1.6,61.7*,21.7
C[C@H]1C(c2ccc(F)cc2)=NN(c2ccccc2)[C@@H]1CO,12.7,-31.1,/,23.2,/,/
COc1ccccc1C1C(C(C)=O)=C(O)C(=O)N1c1ccc(O)cc1 (stereo unspecified),42.0*,13.1,-0.6,-1.2,-0.6,-22.4
SMILES,GDH-TPI counter,CCHF vOTU inh,3CLpro inhibitor,FBA Mtb inh,RecA splice inh,DUSP3 inh
CCCCN1CCN(C(=O)c2ccc(CNC(=O)c3cccc(Br)c3)cc2)CC1,/,4.7,/,/,/,/
O=C(O)CCCN1C(=O)C(=O)/C(=C(/O)c2ccc(Cl)cc2)C1c1ccccc1 (stereo unspecified),41.2*,0.1,-5.9,3.6,0.6,21.0
O=C(NC1CCN(Cc2ccccc2)CC1)c1ccccc1,1.4,-7.4,0.9,2.4,2.5,6.9
O=C(CCn1nnnc1CN1CCOCC1)N1CCC(c2cccc(Cl)c2)C1 (stereo unspecified),-0.7,-7.7,-1.2,0.7,-0.6,2.3
c1ccc(CC(Nc2cccnc2)c2ccccc2)cc1 (stereo unspecified),/,18.8,/,/,/,/
CCOc1cc(CN2CCN(c3ccc(C(C)=O)cc3)CC2)ccc1OC,38.4*,-4.5,1.9,2.5,0.2,-2.4
CCOC(=O)C1=CCN(S(=O)(=O)c2ccc(Cl)cc2)C1c1cccc(Br)c1 (stereo unspecified),/,4.2,/,/,/,/
COC(=O)[C@]12C[C@H](CC(=O)NCc3ccc(C)o3)C(=O)N(Cc3ccccc3)C1=C[C@H](C(C)C)O[C@@H]2C1CC1,/,29.3,/,/,/,/
COc1ccc(OC)c(CN2CCN(C(=O)c3cc(S(=O)(=O)N4CCOCC4)ccc3C)CC2)c1,/,-8.8,/,/,/,/
CCc1cc(=O)oc2cc(OC(C)=O)cc(OC(C)=O)c12,22.9,-238.1,0.7,+,-44.1,10.8
COc1cc(C(=O)N2CCCN(C)CC2)cc(OC)c1C,-6.9,-16.0,0.4,1.5,0.4,56.9*
CCC(CO)Nc1cccc2c1S(=O)(=O)N(Cc1cn(Cc3ccc(Cl)cc3)nn1)Cc1ccccc1O2 (stereo unspecified),/,-1.5,/,/,/,/
O=C(N/N=C/c1ccc(Cl)cc1)c1cc2c(s1)-c1ccccc1CC2,11.8,4.2,0.0,4.2,-17.9,-9.0
CC1=C(C(=O)N2CCOCC2)CC(CC(=O)NC(c2ccccc2)c2ccccc2)C(=O)N1Cc1ccc(F)cc1 (stereo unspecified),1.4,4.2,/,-4.4,/,/
COc1ccc(C2C(C#N)=C(N)Oc3cc(N)ccc32)cc1 (stereo unspecified),-4.2,-1.2,2.6,2.3,-2.0,55.7*
CCOCCCNC(=S)N1CCCN(c2nc3cc(C)c(C)cc3cc2C#N)CC1,-0.9,-9.0,2.0,16.1,-53.3,52.0*
O=C(Nc1ccccc1)c1ccccc1NC(=O)c1ccccc1[N+](=O)[O-],3.4,-3.1,/,2.8,/,/
COCCCNC(=O)C[C@H]1C[C@@]2(C(=O)OC)C(=C[C@H](C(C)C)O[C@@H]2C2CC2)N(Cc2cccc3ccccc23)C1=O,/,3.0,/,/,/,/
Cc1cc(C)n(-c2cc(C(=O)O)cc(C(=O)O)c2)n1,-3.2,13.0,3.0,-0.8,-2.2,53.0*
CN(CCO)c1ccc(C=NNc2ccc([N+](=O)[O-])cc2S(=O)(=O)Nc2ccccc2C(=O)O)cc1,32.7*,19.1,/,-19.1,/,/
COCC(=O)N1CCC(C(=O)NC2CCCc3ccccc32)CC1 (stereo unspecified),/,0.5,/,/,/,/
CC(C)CNC(=O)c1coc(=O)c(Br)c1,28.5,1.3,-4.8,14.4,0.0,6.5
COc1ccc(C(=O)NCc2ccc(Cl)c(Cl)c2)cc1OC,-6.2,24.4,0.9,1.7,-0.7,4.4
CCN(C(=O)CCN1C(=O)S/C(=C\c2ccccc2)C1=O)C1CCS(=O)(=O)C1 (stereo unspecified),42.9*,16.1,0.5,-1.9,2.6,-22.1
O=C(NC(Cc1ccccc1)C(=O)O)OCC1c2ccccc2-c2ccccc21 (stereo unspecified),1.0,-3.4,1.5,0.2,-0.6,53.0*
CCN(CC)CCNc1ncnc2c1sc1nc(N3CCOCC3)c3c(c12)CC(C)(C)SC3,33.7*,-2.8,-0.7,7.1,/,3.8
COc1cc(/C=C/C(=O)c2c(O)ccc3c(C)cc(=O)oc23)ccc1O,49.5*,6.8,-12.6,1.7,-1.5,14.3
